The text below walks through data of paper PMC4336329 (PLoS ONE, 2015).

Molecules are shown by their SMILES. Screen size: about 310,000 compounds; about 14,000 (4.5%) showed an effect of 50% or more. Effects have a minus sign here. The sample as a whole holds a higher share of strong results than the screen did.
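Note: peak tail current of the secondary pulse compared with the same well before compound.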

In this assay the target is human ether-à-go-go-related gene (hERG) potassium channel (human, UniProt Q12809). Kind of assay: primary screen, population patch clamp on CHO cells stably expressing hERG; higher = less effect of the substance.
Sequence of human ether-à-go-go-related gene (hERG) potassium channel (Q12809 whole entry, looked up): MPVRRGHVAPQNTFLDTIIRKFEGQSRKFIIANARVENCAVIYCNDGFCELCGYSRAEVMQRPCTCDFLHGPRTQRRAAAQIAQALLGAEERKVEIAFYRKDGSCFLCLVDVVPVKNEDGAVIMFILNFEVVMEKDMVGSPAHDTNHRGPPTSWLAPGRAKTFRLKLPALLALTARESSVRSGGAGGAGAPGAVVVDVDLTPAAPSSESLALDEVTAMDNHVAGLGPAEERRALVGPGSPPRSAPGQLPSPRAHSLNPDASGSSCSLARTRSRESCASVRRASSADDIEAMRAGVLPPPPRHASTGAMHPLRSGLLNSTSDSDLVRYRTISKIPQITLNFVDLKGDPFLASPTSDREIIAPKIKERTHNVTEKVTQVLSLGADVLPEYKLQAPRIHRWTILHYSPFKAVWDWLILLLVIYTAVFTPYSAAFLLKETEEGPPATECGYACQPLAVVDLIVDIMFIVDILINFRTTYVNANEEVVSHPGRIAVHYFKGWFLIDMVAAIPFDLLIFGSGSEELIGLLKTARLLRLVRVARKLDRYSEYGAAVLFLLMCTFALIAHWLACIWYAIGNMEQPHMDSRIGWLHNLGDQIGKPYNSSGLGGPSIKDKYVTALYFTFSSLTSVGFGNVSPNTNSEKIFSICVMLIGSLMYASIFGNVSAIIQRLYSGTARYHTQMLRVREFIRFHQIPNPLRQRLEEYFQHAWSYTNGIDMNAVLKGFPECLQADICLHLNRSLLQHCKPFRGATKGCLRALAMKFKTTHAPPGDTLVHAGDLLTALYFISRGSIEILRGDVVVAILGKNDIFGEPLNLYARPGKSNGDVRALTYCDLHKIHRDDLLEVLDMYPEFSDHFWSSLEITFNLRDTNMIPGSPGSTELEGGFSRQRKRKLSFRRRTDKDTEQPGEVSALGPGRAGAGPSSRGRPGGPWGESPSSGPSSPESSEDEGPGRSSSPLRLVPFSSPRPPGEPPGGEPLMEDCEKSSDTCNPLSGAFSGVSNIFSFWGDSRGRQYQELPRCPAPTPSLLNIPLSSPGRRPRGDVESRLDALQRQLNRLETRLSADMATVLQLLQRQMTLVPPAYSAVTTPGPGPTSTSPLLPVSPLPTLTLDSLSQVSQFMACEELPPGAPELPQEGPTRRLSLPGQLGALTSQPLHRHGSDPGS
As for `COCC(=O)NC1CCN(CC(=O)Nc2ccc(OC)cc2[N+](=O)[O-])CC1`, the “hERG current change (%, negative = inhibition) at 10uM” value is given as -2.46%. Regarding `Cc1ccc(/C(=C\CN2CCCC2)c2ccccn2)cc1.Cl`, the “hERG current change (%, negative = inhibition) at 10uM” value is on record as -55.4%. For `Cc1ccc(CNC(=O)CN(c2cccc([N+](=O)[O-])c2)S(C)(=O)=O)cc1` the value was 0.796%; for `CCN(CC)S(=O)(=O)c1cccc(C(=O)Nc2cccnc2)c1`, -17.7%; for `COc1ccc(N(CC(=O)NCc2ccncc2)S(=O)(=O)c2ccc(C)c([N+](=O)[O-])c2)cc1`, -50.9%.

For `Cc1nc(-c2cccc(S(=O)(=O)N3CCCCCC3)c2)cs1`, the “hERG current change (%, negative = inhibition) at 10uM” value is on record as -23.2%.

Take `COc1cccc(NC(=O)c2sc3ncn(CC(=O)N4CCN(c5ccccn5)CC4)c(=O)c3c2C)c1`: the “hERG current change (%, negative = inhibition) at 10uM” value is -0.877%. For `CC(C)=CCN1CCN(Cc2cnc(-c3ccccc3)s2)CC1CCO` (stereo not shown) the value was -49.2%; for `Cc1c(Cl)cccc1NC(=S)N1CCN(Cc2ccccc2)CC1`, -3.12%. For `CC(C)CNC(=O)/C=C/C=C/CCCC/C=C/c1ccc2c(c1)OCO2` the value was 20.7%; for `CCOc1ccc(OCC)c(S(=O)(=O)N2CCCCC2C)c1` (stereo not shown), -52.2%; for `O=C(CSc1nc2cccnc2n1Cc1ccccc1)N1CCCC1`, -63.7%. For `CN(C)CCCn1c(SCC(=O)N2CC(=O)Nc3ccccc32)nc2ccccc2c1=O` the value was -17.6%; for `Br.COc1ccc(C2=Nn3c(C)nnc3SC2)cc1`, 0.091%. Consider `O=C(NCCN1CCN(Cc2ccccc2)CC1)Nc1cc(Cl)cc(Cl)c1`, for which the “hERG current change (%, negative = inhibition) at 10uM” value is -75.2%. For `CC(=O)N(CN1C(=O)C2CC=CCC2C1=O)c1cccc(Cl)c1` (stereo not shown) the value was -5.31%. As to `Cn1c(SCC(=O)Nc2nc3ccccc3s2)nnc1-c1ccccc1`, the “hERG current change (%, negative = inhibition) at 10uM” value is 10.3%. Regarding `O=C(Nc1ccc(SC(F)F)cc1)C1CC(=O)N(Cc2ccccc2)C1` (stereo not shown), the “hERG current change (%, negative = inhibition) at 10uM” value is recorded as -48%. For `C/C(=N\NC(=O)CN1CCN(Cc2ccc(C)cc2)CC1)c1ccncc1` the value was -74.8%; for `Cc1ccccc1NC(=O)Cn1nc(-c2ccc(Cl)s2)ccc1=O`, 13.6%; for `CCn1cc(CN2CCCC(CO)(Cc3ccc(F)cc3)C2)c2ccccc21` (stereo not shown), -32%. For `O=C(CSc1nnc(-c2ccco2)n1Cc1ccccc1)OC1CCCCC1` the value was -92.1%; for `COc1cc(SC)ccc1C(=O)N1CCN(c2ccc(O)cc2)CC1`, -34.2%; for `CCOc1ccc(N2C(=O)Nc3ccc(Br)cc3C2(O)C(=O)NC(C)C)cc1` (stereo not shown), 8.92%.

With `Cn1cnnc1SCC(=O)NCCC(c1ccccc1)c1ccccc1`, the “hERG current change (%, negative = inhibition) at 10uM” value is given as 7.79%.

With `COc1ccc(NC(=O)N(Cc2cc3cc(OC)ccc3[nH]c2=O)CC2CCCO2)cc1` (stereo not shown), the “hERG current change (%, negative = inhibition) at 10uM” value is reported as -31.6%. For `O=C(Nc1c2c(nn1-c1ccc(F)cc1)CS(=O)C2)c1ccco1` (stereo not shown) the value was -21.4%; for `CCC(C)NC(=O)C1CCN(S(=O)(=O)N2CCOCC2)CC1` (stereo not shown), 22.8%. For `O=C(CCCN1C(=O)c2cccnc2C1=O)N1CC(=O)N(CCc2ccccc2)C(=O)C1` the value was -9.44%; for `COc1ccc(S(=O)(=O)N2CCN(C3CCCC(C)C3)CC2)cc1.O=C(O)C(=O)O` (stereo not shown), -16.7%.

With `Cc1cc(Cl)nc(Cl)c1C(=O)NC(=O)NCCC(C)C`, the “hERG current change (%, negative = inhibition) at 10uM” value is on record as 6.83%. For `COc1ccc(NC(=O)COc2ccc(-c3nn(C)c(=O)c4ccccc34)cc2)cc1` the value was 18.2%. For `O=C(N/N=C/c1cc([N+](=O)[O-])ccc1Cl)c1cc(-c2ccccc2)nc2ccccc12` the value was 7.64%; for `CCOCCCNC(=O)c1ccc2c(c1)ncn2-c1ccc(CC)cc1`, -43.8%; for `C/C(=N\Nc1ccc(C)c(Cl)c1)c1ccncc1`, 24.8%. On to `COc1ccc(S(=O)(=O)N2CCOC23CCN(S(=O)(=O)c2ccccc2)CC3)cc1`, for which the “hERG current change (%, negative = inhibition) at 10uM” value is recorded as 8.72%. As to `CCOc1ccc(CN2CCN(Cc3cnc(N4CCOCC4)s3)CC2CCO)cc1` (stereo not shown), the “hERG current change (%, negative = inhibition) at 10uM” value turned out to be -39.8%.

Take `O=C(CN1CCN(S(=O)(=O)c2ccc(F)cc2)CC1)Nc1cc(C(F)(F)F)ccc1Cl`: the “hERG current change (%, negative = inhibition) at 10uM” value was found to be -4.15%. For `Cl.OC(CNCCCN1CCCCC1)COc1ccccc1` (stereo not shown) the value was -4.25%. Take `COc1ccc2[nH]c(=O)c(CN(CCCN(C)C)C(=O)Nc3ccc(F)cc3)cc2c1`: the “hERG current change (%, negative = inhibition) at 10uM” value is -65.7%. For `Cc1cccc(-c2nc(CN3CCN(Cc4cccc(F)c4)CC3)c(C)o2)c1`, the “hERG current change (%, negative = inhibition) at 10uM” value was found to be -47%.

In the case of `C=CCNC(=O)/C(=C/c1ccccc1OCC)NC(=O)c1ccccc1`, the “hERG current change (%, negative = inhibition) at 10uM” value is 2.63%. Take `Cn1c(-c2ccc(F)cc2)cnc1NCc1ccccc1`: the “hERG current change (%, negative = inhibition) at 10uM” value was determined as -46.7%.

As for `Cc1c(Nc2nc(C(F)(F)F)nc3ccccc23)c(=O)n(-c2ccccc2)n1C`, the “hERG current change (%, negative = inhibition) at 10uM” value was -1.37%. For `CCCn1c(N)c(C(=O)CSc2nnc(Cc3cccs3)n2C2CC2)c(=O)n(C)c1=O` the value was -0.534%; for `O=C(Nc1ccccc1)NC(Cc1ccc(O)cc1)C(=O)O` (stereo not shown), 17.4%; for `CC(C)C(c1nnnn1Cc1ccc(F)cc1)N1CCN(Cc2ccc3c(c2)OCO3)CC1` (stereo not shown), -43.3%. On to `Cc1ccc(S(=O)(=O)N2CCN(c3ccccn3)CC2)cc1`, for which the “hERG current change (%, negative = inhibition) at 10uM” value worked out at 4.96%.

Turning to `Cc1cc(C)nc(/N=C(\N)Nc2ccccc2-c2ccccc2)n1`, the “hERG current change (%, negative = inhibition) at 10uM” value is recorded as -43.2%. For `COc1cccc(CC(=O)Nc2ccccc2N2CCCC2)c1` the value was -5.39%; for `COc1ccc(Nc2nc(NCCN3CCOCC3)nc(Nc3ccc(OC)cc3)n2)cc1`, -78.2%; for `COc1ccccc1N1CCN(Cc2cn[nH]c2-c2ccc(F)cc2)CC1`, -55.3%.

As to `O=C(Nc1ccccc1)C1=C[C@H](c2csc3ccccc23)C[C@H](OCCCCO)O1`, the “hERG current change (%, negative = inhibition) at 10uM” value was -5.71%. For `CC1C(=O)C(C)C(c2ccco2)NC1c1ccco1.Cl` (stereo not shown) the value was 13.9%. For `Cn1c(/C(C#N)=C/c2ccc(-c3ccc(S(N)(=O)=O)cc3)o2)nc2ccccc21` the value was -38.1%.
